Test results from PubChem BioAssay AID1159580 (chemical genetic matrix, 2015).
Where “and” joins values, the source holds several entries; their conditions need not be identical. Equal values may be shown once. Screen size: about 5,500 compounds; about 2,000 (36%) were called active. Another 18% or so got no clear call; they are omitted. No stated cut-off is given here; in the data, active means normalized growth mostly below about 0.91 (no sharp cut-off); inconclusive means no clear call, values can overlap the other calls; inactive means mostly above about 0.92. The list shows a part of the results.

Test: chemical genetic growth profiling, strain panel (AID 1159580);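 further: tested at 20 µM; growth read once vehicle control cultures reached saturation at 30 °C; 1 = growth at the plate median or of vehicle wells; lower values mean less growth of the strain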
Conditions: S. cerevisiae deletion strains, growth OD

Measured: normalized growth

C[C@@H]1O[C@@H](OC[C@H]2OC(Oc3c(-c4ccc(OCCO)c(OCCO)c4)oc4cc(OCCO)cc(O)c4c3=O)[C@H](O)[C@@H](O)[C@@H]2O)[C@H](O)[C@H](O)[C@H]1O (stereo not given in full)
inactive: locus YAL013W, strain DEP1, active compounds read low 0.994 | locus YAL021C, strain ccr4, active compounds read low 0.972 | locus YAL026C, strain drs2, active compounds read low 0.973 | locus YAL030W, strain snc1, active compounds read low 0.946 | locus YBL061C, strain skt5, active compounds read low 0.974 | locus YBR009C, strain hhf1, active compounds read low 0.981 | locus YBR021W, strain FUR4, active compounds read low 1.02 | locus YBR023C, strain chs3, active compounds read low 0.956 | locus YBR171W, strain sec66, active compounds read low 0.945 | locus YBR229C, strain ROT2, active compounds read low 0.961 | locus YBR231C, strain swc5, active compounds read low 0.962 | locus YBR279W, strain paf1, active compounds read low 0.967 | locus YCL011C, strain gbp2, active compounds read low 0.952 | locus YCL016C, strain dcc1, active compounds read low 0.984 | locus YCL029C, strain bik1, active compounds read low 1.01 | locus YCL061C, strain MRC1, active compounds read low 0.973 | locus YCL069W, strain vba3, active compounds read low 0.966 | locus YCR088W, strain abp1, active compounds read low 0.969 | locus YDL005C, strain med2, active compounds read low 0.963 | locus YDL035C, strain GPR1, active compounds read low 0.945 | locus YDL040C, strain nat1, active compounds read low 0.972 | locus YDL074C, strain BRE1, active compounds read low 1.01 | locus YDL101C, strain DUN1, active compounds read low 0.979 | locus YDL185W, strain tfp1, active compounds read low 0.973 | locus YDL192W, strain arf1, active compounds read low 0.992 | locus YDR001C, strain nth1, active compounds read low 0.943 | locus YDR069C, strain doa4, active compounds read low 0.931 | locus YDR101C, strain arx1, active compounds read low 1.04 | locus YDR137W, strain rgp1, active compounds read low 0.938 | locus YDR159W, strain sac3, active compounds read low 0.94 | locus YDR162C, strain NBP2, active compounds read low 0.985 | locus YDR195W, strain ref2 0.892 | locus YDR297W, strain sur2, active compounds read low 0.974 | locus YDR318W, strain mcm21, active compounds read low 0.963 | locus YDR334W, strain swr1, active compounds read low 0.916 | locus YDR335W, strain msn5, active compounds read low 0.958 | locus YDR388W, active compounds read low 0.994 | locus YDR392W, strain spt3, active compounds read low 1.02 | locus YDR502C, strain sam2, active compounds read low 0.995 | locus YEL003W, strain gim4, active compounds read low 0.968 | locus YEL037C, strain rad23, active compounds read low 0.955 | locus YEL061C, strain CIN8 (second series), active compounds read low 0.947 | locus YEL061C, strain CIN8, active compounds read low 0.997 | locus YER015W, strain faa2, active compounds read low 0.984 | locus YER016W, strain bim1, active compounds read low 0.96 | locus YER110C, active compounds read low 0.978 | locus YER111C, strain swi4, active compounds read low 0.963 | locus YER155C, strain BEM2 (second series), active compounds read low 0.974 | locus YER155C, strain BEM2, active compounds read low 1 | locus YER167W, strain BCK2, active compounds read low 1.01 | locus YFR010W, strain ubp6, active compounds read low 0.946 | locus YGL078C, strain dbp3, active compounds read low 0.996 | locus YGL086W, strain mad1, active compounds read low 1.03 | locus YGL167C, strain pmr1, active compounds read low 0.933 | locus YGL173C, strain kem1, active compounds read low 0.993 | locus YGL227W, strain vid30, active compounds read low 0.938 | locus YGL240W, strain doc1, active compounds read low 0.958 | locus YGL248W, strain PDE1, active compounds read low 0.965 | locus YGL253W, strain hxk2, active compounds read low 0.965 | locus YGR078C, strain PAC10, active compounds read low 0.984 | locus YGR135W, strain pre9, active compounds read low 0.97 | locus YGR252W, strain gcn5, active compounds read low 0.947 | locus YHR013C, strain ard1, active compounds read low 0.973 | locus YHR027C, strain rpn1, active compounds read low 0.958 | locus YHR030C, strain SLT2, active compounds read low 1 and 0.999 | locus YHR079C, strain IRE1 (second series), active compounds read low 1 | locus YHR079C, strain IRE1, active compounds read low 1.02 | locus YHR094C, strain hxt1, active compounds read low 0.969 | locus YHR129C, strain ARP1, active compounds read low 0.99 | locus YHR142W, strain chs7, active compounds read low 0.958 | locus YHR200W, strain rpn10, active compounds read low 0.983 | locus YIL066C, strain RNR3, active compounds read low 0.972 | locus YIL073C, strain SPO22, active compounds read low 0.969 | locus YIL125W, strain kgd1, active compounds read low 0.991 | locus YIR030C, strain dcg1, active compounds read low 0.993 | locus YJL092W, strain hpr5, active compounds read low 0.967 | locus YJL095W, strain BCK1 (second series), active compounds read low 0.967 | locus YJL095W, strain BCK1, active compounds read low 0.972 and 1.01 | locus YJL115W, strain asf1, active compounds read low 0.948 | locus YJL129C, strain trk1, active compounds read low 0.954 | locus YJL134W, strain LCB3, active compounds read low 0.99 | locus YJL154C, strain vps35, active compounds read low 0.958 | locus YJL164C, strain tpk1, active compounds read low 0.995 | locus YJL166W, strain qcr8, active compounds read low 0.971 | locus YJL168C, strain set2, active compounds read low 0.993 | locus YJL187C, strain SWE1 (second series), active compounds read low 0.983 | locus YJR043C, strain POL32, active compounds read low 0.972 | locus YJR066W, strain TOR1, active compounds read low 0.941 | locus YJR075W, strain HOC1, active compounds read low 0.983 | locus YKL009W, strain mrt4, active compounds read low 0.978 | locus YKL068W, active compounds read low 0.973 | locus YKL085W, strain MDH1 (second series), active compounds read low 0.981 | locus YKL085W, strain MDH1, active compounds read low 0.981 | locus YKL160W, strain elf1, active compounds read low 0.986 | locus YKL190W, strain CNB1, active compounds read low 0.992 | locus YKR001C, strain vps1, active compounds read low 0.994 | locus YKR026C, strain gcn3, active compounds read low 0.946 | locus YKR091W, strain srl3, active compounds read low 0.974 | locus YLL001W, strain dnm1, active compounds read low 0.963 | locus YLL026W, active compounds read low 0.947 | locus YLL041C, strain sdh2, active compounds read low 0.959 | locus YLR027C, strain aat2, active compounds read low 0.964 | locus YLR039C, strain RIC1, active compounds read low 1.07 | locus YLR058C, strain SHM2, active compounds read low 0.978 | locus YLR102C, strain apc9, active compounds read low 0.986 | locus YLR113W, strain HOG1, active compounds read low 1.01 | locus YLR221C, strain rsa3, active compounds read low 0.986 | locus YLR258W, strain gsy2, active compounds read low 0.971 | locus YLR262C, strain YPT6 (second series), active compounds read low 0.961 | locus YLR262C, strain YPT6, active compounds read low 1.08 | locus YLR268W, strain sec22, active compounds read low 1.03 | locus YLR320W, strain mms22, active compounds read low 1.01 | locus YLR330W, strain CHS5, active compounds read low 1 | locus YLR342W, strain FKS1 (second series), active compounds read low 0.985 | locus YLR342W, strain FKS1, active compounds read low 0.974 | locus YLR357W, strain rsc2, active compounds read low 0.947 | locus YLR370C, strain arc18, active compounds read low 0.954 | locus YLR371W, strain rom2, active compounds read low 0.963 | locus YLR384C, strain iki3, active compounds read low 0.962 | locus YLR418C, strain cdc73, active compounds read low 0.959 | locus YML016C, strain PPZ1, active compounds read low 0.996 | locus YML032C, strain rad52, active compounds read low 0.952 | locus YML120C, strain ndi1, active compounds read low 0.963 | locus YML124C, strain tub3, active compounds read low 1.01 | locus YMR058W, strain fet3, active compounds read low 0.959 | locus YMR078C, strain ctf18, active compounds read low 0.988 | locus YMR125W, strain sto1, active compounds read low 0.948 | locus YMR129W, active compounds read low 0.972 | locus YMR205C, strain PFK2, active compounds read low 0.977 | locus YMR223W, strain ubp8, active compounds read low 0.985 | locus YMR231W, strain pep5, active compounds read low 0.971 | locus YMR307W, strain GAS1, active compounds read low 1.01 | locus YNL067W, strain RPL9B, active compounds read low 0.978 | locus YNL071W, strain lat1, active compounds read low 0.971 | locus YNL128W, strain TEP1, active compounds read low 0.998 | locus YNL183C, strain NPR1, active compounds read low 0.936 | locus YNL209W, strain ssb2, active compounds read low 0.958 | locus YNL233W, strain BNI4, active compounds read low 0.993 | locus YNL248C, strain rpa49, active compounds read low 0.973 | locus YNL250W, strain rad50, active compounds read low 0.984 | locus YNL271C, strain bni1, active compounds read low 0.993 | locus YNL298W, strain CLA4, active compounds read low 0.973 | locus YNL307C, strain MCK1, active compounds read low 0.988 | locus YNL322C, strain KRE1 (second series), active compounds read low 0.949 | locus YNR049C, strain mso1, active compounds read low 0.965 | locus YNR052C, strain pop2, active compounds read low 0.99 | locus YOL012C, strain htz1 1.9 | locus YOL147C, strain pex11, active compounds read low 0.991 | locus YOR001W, strain rrp6, active compounds read low 0.962 | locus YOR061W, strain CKA2, active compounds read low 0.954 | locus YOR069W, strain VPS5, active compounds read low 0.994 | locus YOR070C, strain gyp1, active compounds read low 0.977 | locus YOR080W, strain dia2, active compounds read low 0.943 | locus YOR083W, strain WHI5, active compounds read low 0.987 | locus YOR106W, strain vam3, active compounds read low 0.943 | locus YOR136W, strain idh2, active compounds read low 0.984 | locus YOR144C, strain elg1, active compounds read low 0.986 | locus YOR184W, strain ser1, active compounds read low 0.987 | locus YOR231W, strain MKK1, active compounds read low 1.03 | locus YOR265W, strain rbl2, active compounds read low 0.963 | locus YOR270C, strain vph1, active compounds read low 0.94 | locus YOR290C, strain snf2, active compounds read low 0.972 | locus YOR316C, strain cot1, active compounds read low 0.982 | locus YPL051W, strain arl3, active compounds read low 0.956 | locus YPL055C, strain LGE1, active compounds read low 0.994 | locus YPL078C, strain atp4, active compounds read low 0.952 | locus YPL106C, strain sse1, active compounds read low 0.925 | locus YPL240C, strain hsp82, active compounds read low 0.972 | locus YPL241C, strain CIN2, active compounds read low 1 | locus YPL256C, strain CLN2, active compounds read low 1.01 | locus YPR119W, strain clb2, active compounds read low 0.996 | locus YPR141C, strain kar3, active compounds read low 0.974 | locus YPR163C, strain tif3, active compounds read low 0.993 | locus YPR167C, strain met16, active compounds read low 0.99 | strain wtn01, active compounds read low 1.02
